# Reference: PubChem BioAssay (NCATS)
# Inconclusive results are not listed. A call without a number means that no potency is given here. Activity calls are given as the source filed them. Unless noted, calls follow the shape of the dose curve; as a rule, active = well fitted curve in the direction sought with a large enough effect; inconclusive = small, poorly fitted or top-dose-only effect, or another doubt; inactive = no such curve, though single readings can be large; an effect the other way counts as inactive or inconclusive.
# Key:
# [1] = target: Mitogen-activated protein kinase 10 (Mus musculus) (UniProt Q61831); test: JNK3 AlphaScreen Assay (AID 530; active = well fitted curve in either direction with a large enough effect, not every such curve was filed as active;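 also: kinase came from lysate of stimulated human HepG2 cells; signal reports phosphorylation of biotinylated GST-cJun 1-79 at Ser73 with 10 µM ATP; series mostly up to about 57 µM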)
# Outline: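 HepG2 lysate (IL-1b/TNFa pre-activated) + biotin-GST-cJun 1-79 + anti-pSer73 cJun; cpd titration, 15 min RT; ATP 10 uM start; Tris pH 7.6, MgCl2, DTT, vanadate; beads in EDTA buffer; AlphaScreen.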
# [2] = target: Cytochrome P450 3A4 (Homo sapiens) (UniProt P08684); test: qHTS Assay for Inhibitors and Substrates of Cytochrome P450 3A4 (AID 884); also: potency is read from the fitted curve at half-maximal effect; nearly all actives have a fitted effect of over 50% in size
# Chain of Cytochrome P450 3A4 (Homo sapiens) (P08684 whole entry, looked up): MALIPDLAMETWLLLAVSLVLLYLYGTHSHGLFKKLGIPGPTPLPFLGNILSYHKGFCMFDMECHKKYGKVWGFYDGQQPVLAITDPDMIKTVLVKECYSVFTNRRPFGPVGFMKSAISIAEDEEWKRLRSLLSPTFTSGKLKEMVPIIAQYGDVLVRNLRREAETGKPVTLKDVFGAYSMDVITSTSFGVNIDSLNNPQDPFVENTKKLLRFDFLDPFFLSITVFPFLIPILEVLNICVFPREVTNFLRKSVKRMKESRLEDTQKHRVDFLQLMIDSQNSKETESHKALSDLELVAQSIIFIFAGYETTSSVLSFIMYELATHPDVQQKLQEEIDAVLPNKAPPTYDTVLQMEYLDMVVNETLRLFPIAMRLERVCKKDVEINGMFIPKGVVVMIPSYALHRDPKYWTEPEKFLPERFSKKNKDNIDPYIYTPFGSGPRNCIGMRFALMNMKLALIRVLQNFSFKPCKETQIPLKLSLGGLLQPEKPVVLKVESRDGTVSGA
# Outline: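 Luminescent readout of luciferin produced by CYP3A4 (20 nM) dealkylation of Luciferin-PPXE, 25 uM (its KM). NADPH-driven reaction ran 60 min at RT after 10 min compound preincubation; data scaled to 57 uM ketoconazole as 100% inhibition.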
# [3] = target: Cytochrome P450 3A4 (Homo sapiens) (UniProt P08684); test: qHTS Assay for Activators of Cytochrome P450 3A4 (AID 885); also: nearly all actives have a fitted effect of over 65% in size
# Outline: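 CYP3A4 activity: Luciferin-PPXE O-dealkylation, 25uM substrate, 200mM KPO4, RT throughout. Read-out is luciferase luminescence; higher values reflect activation.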
SMILES,outcome [1],Potency [2],Potency [3]
O=C1C(Cl)=C(NC2CCc3ccccc32)C(=O)c2ncccc21 (stereo not given),inactive,1.58 µM (active),inactive
COC(=O)c1ccc(C(NC(=O)OCc2ccccc2)/C(C)=C/[C@@H](C)C(=O)NCCc2c[nH]c3ccc(OC)cc23)cc1 (stereo not given in full),inactive,2 µM (active),inactive
COC(=O)c1ccc(C(NC(=O)OCc2ccccc2)/C(F)=C/[C@@H](C)C(=O)NCc2cc(F)cc(F)c2)cc1 (stereo not given in full),inactive,3.98 µM (active),inactive
COC(=O)c1ccc(C(NC(=O)OCc2ccccc2)/C(F)=C/[C@@H](C)C(=O)NC2CCCCC2)cc1 (stereo not given in full),inactive,3.98 µM (active),inactive
COC(=O)c1ccc(C(NC(=O)OCc2ccccc2)/C(I)=C/[C@@H](C)C(=O)NCC2CC2)cc1 (stereo not given in full),inactive,3.98 µM (active),inactive
CC(Cc1ccccc1)C(=O)NCCO (stereo not given),inactive,15.8 µM (active),inactive
COC(=O)c1ccc(C(NC(=O)OCc2ccccc2)/C(=C/[C@@H](C)C(=O)NC2CCCCC2)c2cccnc2)cc1 (stereo not given in full),inactive,1.26 µM (active),inactive
CCNC(=O)[C@H](C)/C=C/C(NC(=O)OCc1ccccc1)c1ccc(C(=O)OC)cc1 (stereo not given in full),inactive,6.31 µM (active),inactive
COCCNC(=O)[C@@]1(C)C=C[C@@H](Cc2ccccc2)N1C(=O)c1ccccc1,inactive,7.94 µM (active),inactive
COC(=O)c1ccc(C(NC(=O)OCc2ccccc2)/C(F)=C/[C@@H](C)C(=O)Nc2ccc(OC)cc2)cc1 (stereo not given in full),inactive,2 µM (active),inactive
